Epigenetic derep: Quantitative High-Throughput Screen for Regulators of Epigenetic Control; Potency, µM (titrated, usually from 53.9 µM), without a hit: top-dose GFP activation, actives largely listed as activators; AID 1865, 2009; murine LDR cells, GFP reporter derepression, 30 h; 280,000 compounds, 0.2% hits; further: % of control where 0% means no effect; nearly all actives have a fitted effect of over 60% in size
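GFP-positive cell count by laser-scanning cytometry (objects 20–120 um) after 30 h, 37 C compound exposure of murine LDR cells; reporter is CMV-GFP integrated at a silenced locus, inducible by HDAC or DNMT inhibitors.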
Vif-APOBEC3G blk: qHTS for Inhibitors of Vif-A3G Interactions: qHTS; DNA dC->dU-editing enzyme APOBEC-3G (Homo sapiens), Q9HC16; HeLa A3G-eYFP + Vif (tagged APOBEC3G with the HIV-1 protein that degrades it), YFP fluorescence, overnight; Potency, µM (top dose mostly 46.1 µM), for the others: at the top dose activity, negative = active, hits mostly inhibitors; 410,000 compounds, 0.076% hits; further: on the % scale 0 is the no-effect control and ±100 the full control effect; nearly all actives have a fitted effect of over 60% in size
Target sequence (Q9HC16 whole entry, looked up): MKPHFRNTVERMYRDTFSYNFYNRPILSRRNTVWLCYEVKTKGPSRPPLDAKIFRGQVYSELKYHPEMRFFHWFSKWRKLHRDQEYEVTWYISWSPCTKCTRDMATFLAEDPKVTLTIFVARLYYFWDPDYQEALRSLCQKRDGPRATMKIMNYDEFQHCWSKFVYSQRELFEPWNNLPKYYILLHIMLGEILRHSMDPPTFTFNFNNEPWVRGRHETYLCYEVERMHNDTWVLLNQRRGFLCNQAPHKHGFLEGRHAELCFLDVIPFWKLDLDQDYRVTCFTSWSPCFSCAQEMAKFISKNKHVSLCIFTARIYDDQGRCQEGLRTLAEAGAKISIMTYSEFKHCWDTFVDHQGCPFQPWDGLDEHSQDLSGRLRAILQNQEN
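HeLa cells stably expressing Vif and C-terminally eYFP-tagged A3G, seeded overnight at 37 deg C, then exposed to compound by pintool overnight at 37 deg C. Rise in yellow fluorescence (Ex 488/Em 500-530, Acumen) marks blocked Vif-driven A3G degradation.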
PINK1 modulator: A Quantitative High throughput Screen to Identify Chemical Modulators of PINK1 Expression; Potency, µM (titrated, usually from 76.6 µM), inactives show at the highest dose activation (PINK1 increase), hits mostly activators; 410,000 compounds, 0.2% hits; AID 624263, 2012; PINK1 immunofluorescence, high-content cytometry, 24 h; active means well fitted activation curve with a large enough effect; inconclusive means small, poorly fitted or top-dose-only effect; cell line not stated here; further: % of control where 0% means no effect; nearly all actives have a fitted effect of over 65% in size
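A stable cell line was treated with compounds at 5 concentrations for 24 hours, with CCCP as control. PINK1 levels and mitochondrial localization were measured by immunofluorescence with mitochondrial, cell and nuclear markers after fixation, read by laser-scanning cytometry.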
Vif-A3F inh: qHTS for Inhibitors of Vif-A3F Interactions: qHTS; Potency, µM (doses to about 46.1 µM), for inactives: at the highest dose activity, negative = active; AID 602313, 2012; 390,000 compounds, 0.2% hits; HeLa A3F-eYFP + Vif (tagged APOBEC3F with the HIV-1 protein that degrades it), YFP fluorescence increase; further: % of control where 0% means no effect; nearly all actives have a fitted effect of over 65% in size
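HeLa cells stably expressing Vif plus C-terminally eYFP-tagged A3F were seeded, incubated overnight at 37 deg C, dosed with compound, incubated overnight again at 37 deg C. Yellow fluorescence (Ex 488/Em 500-530) reported blocked Vif-mediated A3F-eYFP degradation.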
The depositor's hits bear a star; ? = inconclusive; nt = no result shown; [ ] = another dose, or the depositor's remark. Compounds with a hit are over-represented: about 0.52% of the library has one in this group of screens. Unless noted, the call rests on the fitted dose curve; in most records, active means well fitted curve in the direction sought with a large enough effect; inconclusive means small, poorly fitted or top-dose-only effect, or another doubt; inactive means no such curve, though single readings can be large; an effect the other way counts as inactive or inconclusive. Potency means the concentration at half of the fitted maximal effect.

SMILES | Epigenetic derep | Vif-APOBEC3G blk | PINK1 modulator | Vif-A3F inh
O=[N+]([O-])c1ccccc1N/N=C/c1c[nH]c2ccccc12 | 0% | 4% | 0% | -7%
COc1ccc(NC(=S)Nc2ccc(C)c(S(=O)(=O)N3CCCCC3)c2)cc1 | -1% | nt | nt | nt
COCc1c(C(=O)NC2CCCC2)cnn1-c1nccc(-c2cc(C)sc2C)n1 | nt | nt | 1% | nt
COc1cccc(CNC(=O)c2c(OC)cc(=O)n3c2CCN(C(=O)c2ccccc2Cl)CC3)c1 | nt | nt | 1% | nt
CCCc1sc(N/N=C/c2ccccn2)nc1-c1ccc(F)cc1 | -1% | -17% | 13µM* | -11%
Cc1nc2ccccc2nc1CN1CCOc2ccc(C3(O)CCN(c4ccccc4F)CC3)cc2C1 | nt | nt | 1% | nt
COc1cc(Nc2nc3ccccc3n3nnnc23)cc(OC)c1OC | ? | ? | 5% | 6.3µM*
CN(C)S(=O)(=O)c1ccc2[nH]cc(/C=C/c3nc4ccccc4c(=O)n3-c3ccccc3)c2c1 | 0% | -25% | 11µM* | -15%
Cc1sc2ccccc2[n+]1Cc1ccccc1 | nt | -2% | nt | nt
CCCCCCc1cc2cc(C(=O)Nc3ccccc3OC)c(=O)oc2cc1O | -1% | -1% | ? | 3%
N#CC(C#N)=Cc1cnc(N2CCN(c3ccccc3)CC2)s1 | nt | -11% | 32µM* | ?
CCOC(=O)/C=c1\s/c(=C\c2c(OCC)ccc3ccccc23)c(=O)n1CC(=O)NCC1CCCO1 (stereo unspecified) | -1% | ? | 1% | -19%
COC(=O)c1sccc1NC(=S)Nc1cc(C)cc(C)c1 | -1% | 1% | 5% | 25µM*
Cc1ccc(C)c(Oc2cc(NC(=O)CCCn3nc(C)c([N+](=O)[O-])c3C)cc([N+](=O)[O-])c2)c1 | -2% | -6% | 45µM* | 1%
CCOC(=O)/C(C#N)=C/C=C1\C=Cc2ccccc2N1CC | -1% | -1% | 4% | 4%
Cc1ccc2[nH]nc(C(=O)N3CCOc4ccc(CN5CCc6sccc6C5)cc4C3)c2c1 | nt | nt | 4% | nt
N#C/C(=C(/O)c1ccc(F)cc1)c1nc2ccccc2s1 | 4% | -3% | 16µM* | -2%
Cc1ccc(C2=CC(c3ccc(Cl)cc3)n3nc(-c4ccc(C)cc4)nc3N2)cc1 (stereo unspecified) | -2% | 1% | 0% | 1%
O=C(Nc1ccc(Cl)cc1)C1CCN(S(=O)(=O)c2ccc(Br)s2)CC1 | 10% | 2% | 18µM* | -6%
Cc1noc(C)c1C(=O)Nc1sc(C)c(-c2ccccc2)c1C#N | 2% | 0% | 28µM* | 2%
COc1ccc2oc(=O)c(-c3nnc(NCc4ccco4)s3)cc2c1 | 17% | -31% | 2% | ?
CCOC(=O)N1CCC(Nc2nc3ccccc3nc2NS(=O)(=O)c2ccc(Cl)cc2)CC1 | -1% | -2% | -1%[38.3 µM] | 32µM*
COc1ccc2c(n1)Sc1nc3ccccc3nc1N2 | 6.3µM* | ? | ? | ?
C/C(=N\Nc1nccnc1Cl)c1ccc(Cl)c(Cl)c1 | nt | 0% | 0% | 25µM*
Cc1ccc(S(=O)(=O)C(C#N)c2nc3ccccc3nc2N2CCCC2)cc1 (stereo unspecified) | -1% | ? | 6% | 22µM*
SMILES | Epigenetic derep | Vif-APOBEC3G blk | PINK1 modulator | Vif-A3F inh
Cn1c(NC(=O)c2cccc(Cn3cc(Cl)cn3)c2)nc2ccccc21 | 2% | 0% | 11µM* | -8%
Cc1oc(-c2ccccc2NC(=O)c2ccccc2)nc1CNC(=O)c1cccc(-n2cccn2)c1 | nt | nt | 4% | nt
Cn1c(CC(=O)Nc2ccc(Cl)c(Cl)c2)n[nH]c1=S | 0% | -8% | 0% | 14%
O=C1CCCC2=C1C1(CCCC1)N=C(Nc1nc3ccccc3s1)N2 | ? | 1% | 11µM* | -8%
CS(=O)(=O)Nc1ccc(-c2ccc(/C=C3\SC(N)=NC3=O)o2)cc1 | nt | -6% | 28% | -10%
CC[N+]1=C(C)C(C)(C)c2cc(C)ccc21 | ? | ? | 22µM* | ?

Bioassay records (PubChem BioAssay)
